PubChem BioAssay AID1347420 (Sanford-Burnham Center for Chemical Genomics, 2020)
Hit rate of the full screen: of about 1,300 compounds, about 980 (75%) were called active. Not shown: some 4% with an inconclusive outcome. The list shows a part of the results.

The molecules below were run against Sulfhydryl oxidase 1 (Homo sapiens) (UniProt O00391) (assay: QSOX1 enzyme inhibitors, primary screen, biochemical, HyperBlu H2O2 luminescence, HTS (AID 1347420; note: values above 100% were filed as inconclusive)). Details: recombinant QSOX1, HyperBlu H2O2 luminescence; at 12.5 µM; stronger effect = higher value; active = any value above zero.
Sulfhydryl oxidase 1 (Homo sapiens), sequence (O00391 whole entry, looked up): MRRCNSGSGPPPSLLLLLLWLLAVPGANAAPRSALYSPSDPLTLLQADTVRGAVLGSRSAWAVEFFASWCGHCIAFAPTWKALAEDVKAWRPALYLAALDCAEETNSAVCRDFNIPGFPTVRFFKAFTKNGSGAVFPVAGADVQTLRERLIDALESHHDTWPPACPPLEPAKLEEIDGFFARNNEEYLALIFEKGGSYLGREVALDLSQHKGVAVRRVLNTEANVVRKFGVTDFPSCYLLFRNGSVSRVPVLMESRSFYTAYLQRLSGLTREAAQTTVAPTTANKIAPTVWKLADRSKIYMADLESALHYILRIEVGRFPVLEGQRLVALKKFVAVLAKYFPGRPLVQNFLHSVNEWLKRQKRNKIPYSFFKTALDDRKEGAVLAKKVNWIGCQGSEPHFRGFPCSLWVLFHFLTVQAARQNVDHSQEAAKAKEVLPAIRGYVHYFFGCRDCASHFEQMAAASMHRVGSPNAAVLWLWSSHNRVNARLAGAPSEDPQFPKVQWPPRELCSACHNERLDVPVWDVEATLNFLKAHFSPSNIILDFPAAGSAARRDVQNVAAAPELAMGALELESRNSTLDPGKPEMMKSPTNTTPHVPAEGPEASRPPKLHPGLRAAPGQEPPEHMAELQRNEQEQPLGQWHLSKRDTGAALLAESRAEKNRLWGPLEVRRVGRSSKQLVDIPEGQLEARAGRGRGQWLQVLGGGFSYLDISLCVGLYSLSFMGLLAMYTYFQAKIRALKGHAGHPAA

inhibition, active:
CS(=O)(=O)Nc1ccc([N+](=O)[O-])cc1Oc1ccccc1 97.4%
CCN(c1nc(N)c(C(=O)N=C(N)N)nc1Cl)C(C)C 22.6%
O=C(CCc1ccc(O)cc1)c1c(O)cc(O)cc1O 35.5%
NNCCc1ccccc1 9.9%
c1ccc2c(c1)CC(N1CCN(c3cccc4c3OCCO4)CC1)C2 10.4%
CCCn1c(=O)c2c(ncn2C)n(CCC)c1=O 11.9%
CC(C)(C)NCC(O)c1cc(O)cc(O)c1 (centres undefined) 3%
CSc1ccc2c(c1)C(N1CCN(C)CC1)Cc1ccccc1S2 (centres undefined) 1.3%
COCCOC(=O)C1=C(C)NC(C)=C(C(=O)OC/C=C/c2ccccc2)C1c1cccc([N+](=O)[O-])c1 (centres undefined) 32.1%
CN[C@H](CC(=O)O)C(=O)O 15.9%
NC(=O)c1ncn([C@@H]2O[C@H](CO)[C@@H](O)[C@H]2O)c1O 9.1%
CN1CCc2ccccc2Cc2[nH]c3ccccc3c2CC1 51.2%
CN(C)CCCN1c2ccccc2CCc2ccccc21 31.8%
NC(=O)c1cc[n+](CC2=C(C(=O)O)N3C(=O)[C@@H](NC(=O)[C@@H](c4ccccc4)S(=O)(=O)[O-])[C@H]3SC2)cc1 14.6%
Cn1cc(C(F)(F)F)nc1-c1ccc(OCC(O)CNCCOc2ccc(O)c(C(N)=O)c2)cc1 (centres undefined) 45.1%
Nc1nc(Nc2ccccc2)nc2c1ncn2[C@@H]1O[C@H](CO)[C@H](O)C1O (some centres undefined) 8.8%
COc1nc(C)nc(Cl)c1NC1=NCCN1 12.9%
COc1ccc(CCN(C)CCCC(C#N)(c2cc(OC)c(OC)c(OC)c2)C(C)C)cc1OC (centres undefined) 17%
NC(=O)NO 11.4%
NC1(C(=O)O)CCc2cc(C(=O)O)ccc21 (centres undefined) 11.9%
C[C@@H](O)[C@H]1C(=O)N2C(C(=O)O)=C(SCCN=CN)C[C@H]12 17.6%
NCC(O)C1CCCCCCC1 (centres undefined) 18.4%
O=C(c1ccc(OCCCc2cnc[nH]2)cc1)C1CC1 8%
Nc1ncnc2c1nc(Br)n2C1OC2COP(=O)(O)O[C@@H]2C1O (some centres undefined) 4.7%
N[C@H](CCCP(=O)(O)O)C(=O)O 13.7%
O=c1[nH]c(=S)[nH]c(-c2ccccc2)c1Cc1c(O)ccc2ccccc12 55.9%
NC1C=CC=C(C(=O)O)C1 (centres undefined) 21.6%
Nc1cc(=O)[nH]c(N)n1 11.6%
COc1ccccc1N1CCN(CCN(C(=O)c2ccc(I)cc2)c2ccccn2)CC1 28.5%
O=C(O)C1CN(CCCP(=O)(O)O)CCN1 (centres undefined) 37%
Nc1ncnc2c1ncn2[C@@H]1O[C@H](CO)[C@H](O)C1O (some centres undefined) 13.8%
OCC1O[C@H](O)C(Cl)C(O)C1O (some centres undefined) 23.9%
CN=c1nc(-c2ccccc2)n(-c2ccccc2)s1 25.4%
O=[N+]([O-])c1ccc(-c2nc(-c3ccc(F)cc3)c(-c3ccncc3)[nH]2)cc1 92.4%
CN(C)c1cc2c(Nc3ccc4c(cnn4Cc4ccccc4)c3)ncnc2cn1 15.4%
CC(C)NC[C@H](O)COc1cccc2[nH]ccc12 12.2%
NC(=Nc1ccccc1)NC(=O)c1nc(Cl)c(N)nc1N 13.3%
COc1ccc2c(c1)c(CC(=O)O)c(C)n2C(=O)c1ccc(Cl)cc1 15.5%
C#CCN(C)CCCOc1ccc(Cl)cc1Cl 6.1%
C[C@]12CCC(=O)C=C1CC[C@@H]1[C@@H]2[C@@H](O)C[C@@]2(C)[C@H]1CC[C@]2(O)C(=O)CO 9%
CCOC(=O)Nc1ccc(NCc2ccc(F)cc2)nc1N 40%
OC[C@H]1O[C@H](n2cnc3c(N[C@H]4CCC[C@@H]4O)ncnc32)[C@H](O)[C@@H]1O 5.7%
COc1cc([C@@H]2c3cc4c(cc3[C@@H](O[C@@H]3O[C@@H]5CO[C@@H](C)O[C@H]5[C@H](O)[C@H]3O)[C@H]3COC(=O)[C@H]23)OCO4)cc(OC)c1O 31.7%
CC#C[C@]1(O)CC[C@H]2[C@@H]3CCC4=CC(=O)CCC4=C3[C@@H](c3ccc(N(C)C)cc3)C[C@@]21C 89.8%
C=CCn1c(=O)c2c(nc(-c3ccc(S(=O)(=O)O)cc3)n2C)n(C)c1=O 1.4%
O=C(O)CNC(=O)C(CS)Cc1ccccc1 (centres undefined) 3.5%
CNc1cc(NS(=O)(=O)c2ccc(N)cc2)nc(NC)n1 1.3%
CN1Cc2sccc2C(c2ccc(O)c(O)c2)C1 (centres undefined) 84.1%
CC(C)NCC(O)COc1ccc(CCOCC2CC2)cc1 (centres undefined) 11.4%
NC1=NCC2c3ccccc3Cc3ccccc3N12 (centres undefined) 2.9%
Clc1ccc(N2CCN(Cc3c[nH]c4ncccc34)CC2)cc1 12.6%
C[C@]12C=CC(=O)C=C1CC[C@H]1[C@@H]3C[C@@H](O)[C@](O)(C(=O)CO)[C@@]3(C)C[C@H](O)[C@@]12F 26.2%
CCN1CCc2nc(N)oc2CC1 48.7%
O=C(O)c1cc2cc(F)ccc2[nH]1 1%
NC(=NCc1ccccc1)NC(=O)c1nc(Cl)c(N)nc1N 3.9%
N[C@@H](Cc1c[nH]c2ccc(O)cc12)C(=O)O 45.4%
CN1CCC2(CCN3CCc4c(oc5ccccc45)C3C2)N(C)C1=O (centres undefined) 4.5%
c1ccc(C(NCCNC(c2ccccc2)c2ccccc2)c2ccccc2)cc1 7.6%
COc1ccc2c(c1OC)C(=O)O[C@@H]2[C@H]1c2c(cc3c(c2OC)OCO3)CCN1C 14.1%
Cn1cc(C2=C(c3ccc(Cl)cc3Cl)C(=O)NC2=O)c2ccccc21 25.7%
CN1C2CCCC1CC(NC(=O)c1nn(C)c3ccccc13)C2 (centres undefined) 8.4%
CCC1(C)CC(=O)NC1=O (centres undefined) 13.4%
C[C@](Cc1ccc(O)c(O)c1)(NN)C(=O)O 44.1%
CN(Cc1cnc2nc(N)nc(N)c2n1)c1ccc(C(=O)N[C@@H](CCC(=O)O)C(=O)O)cc1 3.6%
O=C(O)Cc1c[nH]c2ccc(O)cc12 47.5%
CN1C2CCC1CC(OC(=O)c1c[nH]c3ccccc13)C2 (centres undefined) 8.4%
CCc1c(C)[nH]c2c1C(=O)C(CN1CCOCC1)CC2 (centres undefined) 17.7%
COc1ccc(/C=C/C(=O)Nc2ccccc2C(=O)O)cc1OC 4.9%
NC1(C(=O)O)CC1 0.9%
Nc1nc(OCC2CCCCC2)c2[nH]cnc2n1 11.1%
C[C@]12CC[C@@H]3c4ccc(O)cc4C[C@@H](CCCCCCCCCS(=O)CCCC(F)(F)C(F)(F)F)[C@H]3[C@@H]1CC[C@@H]2O (some centres undefined) 22.3%
CN(C)CC/C=C1\c2ccccc2COc2ccccc21 5%
Cc1ccc(O)c(N=Nc2ccccc2)n1 30.2%
CN1C[C@H](C(=O)N[C@]2(C)O[C@@]3(O)[C@@H]4CCCN4C(=O)[C@H](Cc4ccccc4)N3C2=O)C[C@@H]2c3cccc4[nH]cc(c34)C[C@H]21 50.6%
CN(C)c1nc(N(C)C)nc(N(C)C)n1 31.3%
O=C(CCCCCN1CCN(c2ccccc2-c2ccccc2)CC1)NC1CCCc2ccccc21 (centres undefined) 22.8%
Cc1cc(C(C)(C)C)c(O)c(C)c1CC1=NCCN1 11.2%

inhibition, inactive:
CCn1nc(C(=O)O)c(=O)c2cc3c(cc21)OCO3 0%
CCO/C([O-])=N/c1c[n+](N2CCOCC2)no1 -0.8%
O=C1Cc2cc(CCN3CCN(c4nsc5ccccc45)CC3)c(Cl)cc2N1 -10.1%
O=C(Nc1nc2ccccc2n1CCN1CCOCC1)c1cccc([N+](=O)[O-])c1 -17.8%
CN(C)C/C=C(/c1ccc(Br)cc1)c1cccnc1 -9.2%
CN(C)C(=O)C(CCN1CCC(O)(c2ccc(Cl)cc2)CC1)(c1ccccc1)c1ccccc1 -0.4%
C[C@H](Cc1ccccc1)Nc1ncnc2c1ncn2[C@@H]1O[C@H](CO)[C@H](O)C1O (some centres undefined) -5.3%
CC(C)[C@@H]1CC[C@@H](C)C[C@@H]1P(=O)(c1ccccc1)c1ccccc1 -5.2%
Cc1cnc(C(=O)NCCc2ccc(S(=O)(=O)NC(=O)NC3CCCCC3)cc2)cn1 -6.9%
NO -43.8%
c1ccc(CN2CCC3(CCCc4ccccc43)CC2)cc1 -10.4%
O=C(O)CCC(=O)N1CCCC1C(=O)O (centres undefined) -11.1%
C=CC(N)CCC(=O)O (centres undefined) -9.5%
NC(=O)c1ccccc1 -9.9%
CCCCCN(C)CCC(O)(P(=O)(O)O)P(=O)(O)O -4.8%
NCC1OC(O[C@@H]2[C@H](O)C(OC3C(O)C(N)CC(N)C3OC3OC(CO)C(O)C(O)C3N)O[C@@H]2CO)C(N)C(O)C1O (some centres undefined) -0.2%
C=C1C(=O)O[C@@H]2[C@H]3O[C@]3(C)CCC=C(C)CC[C@@H]12 -3.6%
CC(C)NC[C@H](O)COc1ccc(CC(N)=O)cc1 -4.6%
CN(C)CCC=C1c2ccccc2C=Cc2ccccc21 -6.8%
COCCc1ccc(OCC(O)CNC(C)C)cc1 (centres undefined) -17.5%
CC(C)(Oc1ccc(C2CC2(Cl)Cl)cc1)C(=O)O (centres undefined) -2.9%
CCCCS(=N)(=O)CCC(N)C(=O)O (centres undefined) -11.1%
